VACV mCherry inh: inhibitors of vaccinia virus infection (mCherry reporter signal); AID 720579; Potency, µM (titrated, usually from 36.5 µM), for the others: top-dose activity change, negative = inhibition, usual class: inhibitors; Vaccinia virus mCherry reporter infection, fluorescence; 310,000 compounds, 0.63% hits; calls by dose curve; tested in A549 cells; further: nearly all actives have a fitted effect of over 35% in size
Vaccinia Venus: vaccinia inhibition (Venus reporter). Potency, µM (doses to about 36.5 µM), for the others: top-dose activity change, negative = inhibition, most hits filed as inhibitors. 330,000 compounds, 0.46% hits. Vaccinia virus Venus reporter expression, fluorescence; calls by dose curve; tested in A549 cells; further: nearly all actives have a fitted effect of over 30% in size
Lassa entry inh: Lassa virus entry inhibition | Lassa virus pseudotype entry inhibition, cell reporter | Potency, µM (highest dose often 37.9 µM), for inactives: at the top dose activity change, negative = inhibition, actives largely listed as inhibitors | 300,000 compounds, 1.2% hits | AID 540256; calls by dose curve; tested in HEK293 cells; further: nearly all actives have a fitted effect of over 50% in size
HCV inh: HCV inhibition; Potency, µM (top dose mostly 41.8 µM), without a hit: top-dose activity change, negative = inhibition, hits mostly inhibitors; 340,000 compounds, 3.4% hits; Huh7.5.1 HCVcc-Cre infection, luciferase reporter, 44 h; active means well fitted inhibition curve with a large enough effect; inconclusive means small, poorly fitted or top-dose-only effect, or another doubt; inactive means no such curve, though single readings can be large or run the other way
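Cells seeded at 1,000/well and cultured 4 h, then compounds added followed by HCVcc-Cre virus (~0.5 moi). After 44 h further culture, luciferase substrate was added, plates held 15 min at room temperature, and luminescence read for 15 sec.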
Marburg entry inh: Marburg virus entry inhibition; Marburg virus pseudotyped entry inhibition, cell reporter; Potency, µM (titrated, usually from 37.8 µM), for the others: top-dose activity change, negative = inhibition, hits mostly inhibitors; 300,000 compounds, 1.8% hits; AID 540276; calls by dose curve; tested in HEK293 cells
* = called active by the depositor; i = inactive; u = inconclusive; x = not tested or not shown; [ ] = remark or other dose. This is a sample that favours compounds with a hit; in the whole collection about 4.6% have one here. On the % scale 0 is the no-effect control and ±100 the full control effect; potency means the concentration at half of the fitted maximal effect.

SMILES	VACV mCherry inh	Vaccinia Venus	Lassa entry inh	HCV inh	Marburg entry inh
CCCCCN(CCCCC)c1ccc(/C=C/c2ccnc3ccccc23)cc1	49.9%	36.7%	x	x	x
Clc1cccc2c1Sc1ccccc1CC2N1CCNCC1 (configuration not stated)	u	u	5.17µM*	10µM*	u
CCNC(=O)COc1ccc(/C=C2\COc3ccccc3C2=O)cc1OC	-7.2%	-23.1%	14.6µM*	u	u
Cc1ccc(C(=O)COC(=O)c2cccc(NC(=O)c3ccc([N+](=O)[O-])cc3[N+](=O)[O-])c2)cc1	x	x	u	11.2µM*	u
O=C(c1ccco1)N1CCCC(c2nc3c(nnn3Cc3ccccc3)c(=O)[nH]2)C1 (configuration not stated)	-6.7%	-2.1%	3.9%	-11.6%	0.8%[46.1 µM]
COCc1cc(N2CCCCC2)nc(-c2ccccc2)n1	-0.5%	3.8%	-24.8%	5.62µM*	u
Cc1cc(-c2nnc3n2N=C(c2ccc(-c4ccccc4)cc2)CS3)n[nH]1	11.2µM*	u	u	-12.2%	u
COCCNc1nc(NCc2ccc(NC(C)=O)cc2)c2sc(-c3ccccc3)cc2n1	u	11.2µM*	x	x	x
CC(C)Oc1cc(C(=O)N2CCC(N3CCCCC3)CC2)ccc1Nc1nnc(Cl)c(Nc2ccccc2S(C)(=O)=O)n1	-23.1%	-16.8%	x	-19.5%	x
C[C@H](NC(=O)c1[nH]cnc1C(=O)Nc1ccon1)c1ccccc1	-24.6%	-23.1%	x	1.41µM*	x
O=C(C1=C[C@H](c2csc3ccccc23)C[C@H](OCc2ccc(CO)cc2)O1)N1CCN(Cc2ccc3c(c2)OCO3)CC1	u	u	x	8.91µM*	x
Cc1onc(-c2c(Cl)cccc2Cl)c1-c1nnc(-c2ccc(Cl)cc2)o1	-5.3%	-12.6%	u	17.8µM*	u
O=C(OCc1ccc([N+](=O)[O-])cc1)c1cc([N+](=O)[O-])ccc1N1CCOCC1	u	-25.5%	u	4.47µM*	-14.5%
COc1ccc(N(C)C(=O)c2cc3c(s2)-c2ccccc2S(=O)(=O)C3)cc1	0.6%	-17.3%	u	u	u
COc1ccc2c(C)cc(SCC(=O)c3ccc4c(c3)OCO4)nc2c1	x	x	28.8%	10µM*	-0.7%
CCOC(=O)c1[nH]c2ccc(OC)cc2c1NC(=O)CCN1CCC[C@@H](C)C1	x	x	x	x	2.6%[46.1 µM]
COc1ccc(S(=O)(=O)N2CCOC2CNC(=O)C(=O)NCCc2c[nH]c3ccccc23)cc1 (configuration not stated)	-10.1%	-18.3%	u	u	-10.3%
CN(c1ccccc1)S(=O)(=O)c1cccc(NC(=O)CN2C(=O)NC3(CCCC3)C2=O)c1	-10.3%	-26.4%	-7.6%	2.82µM*	-0.6%
CC(=NNC(=S)N1CC2CCC(CC2)C1)c1cnccn1	15.8µM*	u	0.282µM*	u	u
C(=C\c1ccco1)/c1ccc2ccccc2n1	i[7.34 µM]	9.3%[7.34 µM]	u	2.8%	2.82µM*
COc1ccccc1NC(=O)c1cc2cc(Br)ccc2cc1O	x	x	x	11.2µM*	x
O=c1[nH]c(CN2CCN(C/C=C/c3ccccc3)CC2)nc2cc(Cl)ccc12	-28.9%	-21.7%	1.1%	14.1µM*	4.11µM*
CC1N=C2C(=O)OC3C=CC=CC3=C2N1c1ccccc1 (configuration not stated)	x	x	x	x	4.0%
CCOC(=O)C1CCCN(C(=O)c2ccc3c(c2)N(C)C(=O)/C(=C/c2ccccc2Cl)S3)C1 (configuration not stated)	-11.3%	-20.6%	u	11.2µM*	-24.8%[46.1 µM]
Cc1ccc(N2CC(NC(=O)c3ccc(S(=O)(=O)N4CCOCC4)cc3)CC2=O)cc1C (configuration not stated)	-8.7%[7.34 µM]	-8.9%[7.34 µM]	-24.5%[46.1 µM]	x	x
SMILES	VACV mCherry inh	Vaccinia Venus	Lassa entry inh	HCV inh	Marburg entry inh
CCOc1cc2[nH]c(=O)n(CCCC(=O)N3CCN(c4ccc(OC)cc4)CC3)c(=O)c2cc1OCC	-12.1%	-13.8%	-3.3%[46.1 µM]	x	x
Cc1c(OCC(=O)NC2CC(C)(C)NC(C)(C)C2)ccc2c1oc(=O)c1ccccc12	x	x	x	2µM*	x
CC/C(=N/NC(=O)c1ccc2c(c1)OCO2)c1ccccc1O	x	x	x	3.16µM*	x
CCCC[C@]12Cc3cc(C#N)ccc3[C@H](O1)c1c(cc(C)n(-c3ccccc3)c1=O)O2	x	x	x	x	-13.9%[14.2 µM]
COc1ccc(CN(Cc2ccco2)c2cnc(S(C)(=O)=O)nc2C(=O)Nc2ccc(C)c(Cl)c2)cc1	-15.6%	-8.5%	-1.3%[46.1 µM]	x	u
Cc1cc(C)cc(OCCCn2c(-c3ccc(Cl)cc3)nc3ccccc3c2=O)c1	4.1%	8.7%	u	x	4.9%[46.1 µM]
Nc1cc(N)[nH]c(=S)n1	29.4%	-12.5%	x	x	x
COc1cc(OC)c(-c2nc3ccccc3s2)cc1OC	x	x	x	11.2µM*	x
CCOC(=O)c1c(C)[nH]c(C(=O)C(C)Cl)c1C (configuration not stated)	u	u	-11.3%	-17.8%	u
O=[N+]([O-])c1ccccc1-c1cc(-c2cc(Cl)ccc2O)n[nH]1	-25.9%	u	u	u	4.8%
Clc1ccc2c(c1)C(c1ccccc1Cl)=NCc1nnc(Br)n1-2	12.6µM*	u	-17.9%	0.4%	u
CCC1C(=O)NCCN1Cc1ccc2c(c1)CN(Cc1ccc3c(c1)OCCO3)CCO2 (configuration not stated)	-8.6%	-6.1%	x	x	x
O=C(NCCc1cccs1)c1ccc(Cl)cc1	-7.1%	-27.3%	5.62µM*	-19.5%	u
CNc1ccccc1C(C)(C)c1cc(-c2ccc(F)cc2)no1	u	-24.5%	-14.2%	3.98µM*	u
Cc1ccc(OCc2cc(C(=O)N(C)CC3CCOCC3)no2)cc1C	x	x	x	-20.3%	x
O=[N+]([O-])c1nn(-c2ccc3c(c2)OCCO3)n(O)c1=NC1CCCC1	-9.9%	4.5%	13.7%	2.82µM*	7.1%
COc1ccc(O[C@H]2C=C[C@@H](c3ccccc3)O[C@H]2COC(=O)CC/C(C)=N\OC[C@@H](O)COCc2ccco2)cc1	x	x	x	x	9.9%[14.2 µM]
CCOC(=O)N1CCN(C(=O)c2cc(COc3ccc4ncccc4c3)on2)CC1	-21.5%	-21.6%	-12.7%[46.1 µM]	7.94µM*	u
Cc1cnc(C)c(-c2cccc3c2OC(CNC(=O)CN2C(=O)c4ccccc4C2=O)C3)n1 (configuration not stated)	i	-14.1%	x	x	x
CSc1nn(Cc2cccc(F)c2)c(N(C(C)=O)C(C)=O)c1S(=O)(=O)c1ccccc1	u	-23.4%	u	x	-18.8%[46.1 µM]
CCOc1ccccc1NC(=O)Cn1nnc(C(=O)NCc2ccco2)c1N	u	u	-16.5%	-48.6%	u
Cc1ccc(NC(=O)Cn2nnc(-c3ccccc3NC(=O)c3cccs3)n2)cc1	-19.4%	u	0.58µM*	u	u
O=C(NCc1ccccn1)c1cnn(-c2nccc(-c3ccccc3F)n2)c1C1CC1	-19.1%	-3.5%	x	x	x
O=C(CN1CCOCC1)Nc1ccccc1Sc1ccccc1	i	-9.3%	16.7%[46.1 µM]	-11.5%	16.1%[46.1 µM]
